Measurements from ChEMBL document CHEMBL4513146, “CO-ADD screening of Karazin Kharkiv National University (Ukraine) compounds”.
Results with a measured potency or affinity are listed apart.

System: Escherichia coli
Details: Concentration 32 ug.mL-1;; ASSAY_TEST Inhibition of Bacterial Growth; detection method Absorption (OD600); MEDIA CAMHB; plate type 384well; NBS; CORNING #3640; time 18 hr

| Structure (SMILES) | Inhibition [%] |
| --- | --- |
| COc1ccc(NC(=O)Cn2c(=O)c3nnc(C(C)C)n3c3ccccc32)cc1Cl | 0.69 |
| COc1ccc(NC(=O)Cn2nc3c(Sc4cccc(F)c4)nccn3c2=O)cc1Cl | -7.48 |
| Cc1cc(C)c(NC(=O)Cn2nc3c(N4CCN(c5ccccc5)CC4)nccn3c2=O)c(C)c1 | -0.55 |
| O=C(Cn1nc2nc(Nc3ccc(F)cc3)ccn2c1=O)NCC1CCCO1 (stereo not given) | -9.11 |
| COc1cccc(-n2ccn3c(-c4ccc([N+](=O)[O-])cc4)nnc3c2=O)c1 | -8.12 |
| COc1cc(OC)c(NC(=O)Cn2nc3c(Oc4cccc(C)c4C)nccn3c2=O)cc1Cl | -3.57 |
| Cc1ccc(NC(=O)Cn2nc3c(N4CCOCC4)nccn3c2=O)cc1F | 2.81 |
| Cc1ccc(-c2cc3c4nnc(CCC(=O)N5CCC(Cc6ccccc6)CC5)n4ccn3n2)cc1C | 2.4 |
| Cc1ccc(Sc2nccn3c(=O)n(CC(=O)Nc4ccc(Br)cc4C)nc23)c(C)c1 | -16.85 |
| CC(C)(C)NC(=O)Cn1nc2n(Cc3cccs3)c(=O)c3sccc3n2c1=O | -5.05 |
| O=C(Cn1nc2c3cc(-c4ccc(Cl)cc4)nn3ccn2c1=O)Nc1ccc2c(c1)OCCO2 | -1.57 |
| Cc1ccc(CN(c2ccc(C(C)C)cc2)S(=O)(=O)c2cccn3c(C)nnc23)cc1 | -8.61 |
| COc1ccc(-c2cc3c4nn(CC(=O)Nc5cc(C)ccc5OC)c(=O)n4ccn3n2)cc1 | -0.57 |
| CCOc1ccc(NC(=O)Cn2nc3ccc(SCc4ccc(Cl)cc4)nn3c2=O)cc1 | -5.7 |
| Cc1cc2nn(CC(=O)Nc3ccccc3F)c(=O)n2c(Nc2ccc(C)c(F)c2)n1 | -14.62 |
| COc1cc(NC(=O)Cn2nc3c(N4CCCC4)nccn3c2=O)cc(OC)c1 | -2.57 |
| COc1cccc(CNC(=O)CSc2nnc3ccc(C(=O)Nc4cccc(F)c4)cn23)c1 | -5.27 |
| COC(=O)c1ccc(NC(=O)Cn2nc3ccc(S(=O)(=O)C4CCCCC4)nn3c2=O)cc1 | -7.53 |
| COc1cccc(NC(=O)Cn2nc3c4cc(-c5ccc(Cl)cc5)nn4ccn3c2=O)c1 | 3.44 |
| Cc1ccc(-c2ccc3nn(CC(=O)Nc4ccc(Cl)cc4)c(=O)n3n2)cc1C | -3.03 |

| Structure (SMILES) | Inhibition [%] |
| --- | --- |
| O=C(CCc1nnc2c(N3CCCCC3)nc3ccccc3n12)NCc1ccccc1F | 6.41 |
| Cc1cc(C)cc(Nc2nc(C)cc3nn(CC(=O)Nc4ccc(F)cc4F)c(=O)n23)c1 | -0.48 |
| O=C(Cn1nc2n(Cc3ccccc3)c(=O)c3ccccc3n2c1=O)Nc1ccc2c(c1)OCO2 | 1.74 |
| COc1ccc(NC(=O)c2ccc3nn(CC(=O)Nc4ccc(C(C)C)cc4)c(=O)n3c2)cc1 | -3.43 |
| CC(C)CCNC(=O)CSc1nnc2c(=O)n(-c3ccc(F)cc3)ccn12 | -2.32 |
| Cc1ccc(-c2ccc3nn(Cc4cccc(F)c4)c(=O)n3n2)cc1C | 1.83 |
| CCCCOc1ccc(-c2cc3c4nnc(SCC(=O)Nc5ccc(F)cc5)n4ccn3n2)cc1 | -6.79 |
| COc1cccc(CN(c2cccc(F)c2)S(=O)(=O)c2ccc3nnc(C)n3c2)c1 | -2.32 |
| Cc1ccc(Cl)cc1NC(=O)Cn1nc2c(N3CCOCC3)nc3ccccc3n2c1=O | -9.52 |
| Cc1ccccc1NC(=O)Cn1nc2c3cc(-c4ccc(Cl)cc4)nn3ccn2c1=O | 4.06 |
| CCOC(=O)c1cccc(NC(=O)CSc2nc3ccccc3n3c(C(C)C)nnc23)c1 | -1.12 |
| CC(C)c1ccc(N(Cc2ccccc2)S(=O)(=O)c2cccn3cnnc23)cc1 | -8.68 |
| Cc1ccc(Sc2nccn3c(=O)n(CC(=O)Nc4ccc(C)cc4Br)nc23)c(C)c1 | -4.19 |
| CCc1ccc(N(Cc2cccc(OC)c2)S(=O)(=O)c2cccn3cnnc23)cc1 | 2.31 |
| Cc1cccc(Oc2nc3ccccc3n3c(=O)n(CC(=O)Nc4ccc5c(c4)OCCO5)nc23)c1C | -1.83 |
| O=C(Cn1nc2ccc(C(=O)NCc3ccccc3)cn2c1=O)Nc1ccc(Br)cc1 | -7.68 |
| Cc1ccc(-c2ccc3nn(Cc4c(F)cccc4Cl)c(=O)n3n2)cc1 | -0.36 |
| O=S(=O)(c1ccc2nncn2c1)N(Cc1ccc(Cl)cc1)c1ccc2c(c1)OCO2 | -6.36 |
| CCOc1ccc(N(Cc2cccc(F)c2)S(=O)(=O)c2ccc3nncn3c2)cc1 | -7.52 |
| CCc1ccccc1NC(=O)Cn1nc2c(SC3CCCCC3)nccn2c1=O | -2.96 |
